# Screening data from PubChem.
# CHT inh = inhibitors of human choline transporter CHT. Q9GZV3. CHT-expressing cells, membrane potential dye, choline response; hits give low values. B-score at 10 µM. 310,000 compounds, 0.86% hits. AID 488975;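 active = B-score over 3 SD under the library average, and starting fluorescence ratio not unusually high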;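 note: choline stimulus applied at its EC90 after an EC20 pre-addition; B-score computed on integrated fluorescence ratio after choline addition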
# Target sequence (Q9GZV3 whole entry, looked up): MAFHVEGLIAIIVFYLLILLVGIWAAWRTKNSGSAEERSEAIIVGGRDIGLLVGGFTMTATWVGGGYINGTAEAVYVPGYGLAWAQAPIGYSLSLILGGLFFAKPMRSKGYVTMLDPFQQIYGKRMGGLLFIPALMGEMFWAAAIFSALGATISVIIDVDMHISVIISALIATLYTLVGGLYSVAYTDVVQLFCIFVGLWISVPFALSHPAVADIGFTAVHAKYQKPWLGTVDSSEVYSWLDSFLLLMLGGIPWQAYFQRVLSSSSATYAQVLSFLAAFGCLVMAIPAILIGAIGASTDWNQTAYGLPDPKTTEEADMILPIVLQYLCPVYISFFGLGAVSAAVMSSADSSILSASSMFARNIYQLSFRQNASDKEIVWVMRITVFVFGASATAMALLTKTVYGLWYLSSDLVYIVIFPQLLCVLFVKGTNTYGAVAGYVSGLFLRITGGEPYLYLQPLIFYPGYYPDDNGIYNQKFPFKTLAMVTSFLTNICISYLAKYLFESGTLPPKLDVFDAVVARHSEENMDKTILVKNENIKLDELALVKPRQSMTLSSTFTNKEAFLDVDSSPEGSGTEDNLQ
# CHT PAM = allosterically activates the human high affinity choline transporter; Q9GZV3; CHT-expressing cells, membrane potential dye, choline EC20; hits give high values; LV-AA mutant CHT in HEK293 cells; B-score at 10 µM; 310,000 compounds, 0.49% hits;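 active = initial fluorescence not abnormally high and integrated response B-score, plate-corrected, over 3 SD above library mean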
# MEKK2 WT-MEK5 = raises or lowers MEK5 binding to wildtype human MEKK2 PB1 domain; AID 1531; bead flow cytometry, Alexa488-MEK5 binding to MEKK2 WT; actives lie on both sides; binding response (% of control), % at 10 µM; 290,000 compounds, 1.1% hits; in the data active = binding response below about 67% or above about 130%
# MEKK3 PB1 HTS = modulators (inhibitors or enhancers) of MEK5 binding to human MEKK3 PB1 domain. bead-based flow cytometry, Alexa488-MEK5 binding to MEKK3; actives lie on both sides; 0 = blocked by unlabeled MEK5, 100 = vehicle. AID 1529. Q99759. binding response (% of control), % at 10 µM. 290,000 compounds, 1.4% hits;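 active = binding response more than 3 SD above or below the average of its plate-row segment, actives on both sides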;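 note: Alexa488 bead fluorescence after subtracting the streptavidin-only scavenger bead signal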
# SUMO Mot1 rescue = inhibitors of SUMOylation pathway: yeast Mot1-301 growth rescue; S. cerevisiae Mot1-301 growth rescue, ATP luminescence, 38.5C; percent above DMSO median, 100 means doubled; AID 2716; growth rescue, % at 18.8 µM; 320,000 compounds, 1% hits;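 active = every valid replicate shows activation above 250% relative to neutral control wells; inactive = the rest, any valid replicate at or below 250%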;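 note: OY570 slx delta 5 strain wells were the positive control but not used for scaling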
# MEKK2mut PB1 HTS = signal of MEK5 binding to mutant human MEKK2 PB1 domain | bead flow cytometry, Alexa488-MEK5 binding to MEKK2 mutant | percent response, % at 10 µM | 290,000 compounds, 0.35% hits; in the data active = percent response above about 24%, passing the limit was not always enough
# CHT act confirm = human CHT activation, confirmatory screen. AID 504833. activation, % at 10 µM. CHT-expressing cells, membrane potential dye fluorescence (FDSS); % of choline EC20–EC90 response window; HEK293 expressing CHT LV-AA mutant; choline added at its EC20. 2,500 compounds, 91% hits. shares compounds with CHT PAM;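 active = primary screen active, with duplicate mean activation above negative control mean plus 3 SD, cut at about 11% in these data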
# HEK293 MP dye = activity in parental HEK293 cells lacking CHT. shares compounds with CHT PAM. membrane potential dye fluorescence (FDSS); measured after EC20 choline addition. 2,500 compounds, 62% hits. ratio readout change at 10 µM, hits read low. AID 623908;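 active = duplicate-averaged ratio beyond 3 SD from buffer wells, up or down, though filed actives are nearly all decreases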
# * hit, by the source's call; i = inactive; . = no result shown. Compounds with a hit are over-represented: about 4.1% of the library has one in this group of screens.
SMILES,CHT inh,CHT PAM,MEKK2 WT-MEK5,MEKK3 PB1 HTS,SUMO Mot1 rescue,MEKK2mut PB1 HTS,CHT act confirm,HEK293 MP dye
O=C1C2C(C(=O)N1/N=C/c1cc([N+](=O)[O-])c(O)cc1O)C1C=CC2C12CC2 (configuration not stated),i,i,98.0,99.0,4.6,0.0,.,.
N#Cc1c(C(F)(F)F)cc(Cc2ccccc2)nc1SCC(=O)NCC(=O)O,i,i,.,.,0.5,.,.,.
CCOC(=O)C1CCN(c2cc(C)nc3ccc(OC)cc23)CC1,i,7.78*,102.0,100.0,.,-2.0,42.3*,-72.5*
O=C(COC(=O)c1cc([N+](=O)[O-])ccc1N1CCOCC1)Nc1ccc(Cl)cn1,i,6.83*,108.0,104.0,-8.9,6.0,20.2*,i
COc1cc(-c2ccc3oc(-c4cccc(C)c4)c(C#CC4(O)CCCCC4)c3c2)cc(OC)c1OC,.,.,.,.,-23.9,.,.,.
CCOC(=O)c1c(C)[n+](-c2ccc(C)cc2)c(CC)c2cc(OC)c(OC)cc12,i,i,104.0,107.0,7.1,8.0,49.4*,-35.3*
CCOC(=O)c1c(C)oc2ccc(O)c(CN(C)C)c12,i,i,101.0,94.0,3.2,3.0,.,.
O=C1c2cc([N+](=O)[O-])ccc2-c2ncccc21,i,6.97*,90.0,90.0,563.6,-9.0,62.8*,-40.8*
Nc1ccccc1SSc1ccccc1N,i,i,89.0,94.0,7.8,2.0,.,.
Cc1cc(=O)oc2c3c(cc(OCC(=O)NCCCn4ccnc4)c12)OC(C)(C)CC3,i,i,104.0,101.0,-18.2,1.0,23.9*,-35.7*
CCn1cc(CNC(=S)Nc2cccc(Cl)c2C)cn1,i,i,99.0,99.0,-13.9,-1.0,.,.
OCCNc1c2ccccc2nc2ccccc12,i,6.32*,93.0,94.0,10.8,-3.0,40.3*,-47.2*
O=C(N/N=C/c1ccncc1)c1cccc([N+](=O)[O-])c1,i,i,103.0,127.0,-19.6,0.0,48.7*,-51.3*
O=C(Nc1ccccc1)c1ccc[n+](Cc2ccc([N+](=O)[O-])cc2)c1,i,i,107.0,100.0,13.2,1.0,41.9*,-31.8*
Cc1cccn2c(=O)nc(SCC(=O)NC3CCCCC3)nc12,i,i,.,.,-11.0,.,.,.
Cc1ccc(C(C)NC(=O)c2ccncc2)c(C)c1 (configuration not stated),i,i,103.0,104.0,10.0,3.0,.,.
CC(C)Cc1csc(NC(=O)c2ccccc2Cl)c1C(=O)O,i,i,108.0,107.0,-12.8,5.0,.,.
CCCCN(C)CCNC(=O)C(NC(=O)C1CCC(C)CC1)C(C)C (configuration not stated),i,i,96.0,100.0,4.2,3.0,.,.
CCCCCCn1c(CN2CCN(CCO)CC2)nc2c1c(=O)n(C)c(=O)n2C,i,8.1*,109.0,105.0,3.0,10.0,59.7*,-55.7*
CN1CCN(c2nc3c(c(=O)n(C)c(=O)n3C)n2CCSc2nnnn2-c2ccccc2)CC1,i,7.25*,101.0,97.0,-16.8,-1.0,52.4*,-71*
Cc1cc(Cl)c2oc(C(=O)N(C)CCc3cnn(C)c3)c(C)c2c1,i,i,97.0,97.0,-6.8,4.0,.,.
CCC1CCCCN1CCCNC(=O)C1CCN(Cc2nc(-c3ccc(Cl)cc3)oc2C)CC1 (configuration not stated),i,i,132.0,103.0,-8.1,19.0,36.1*,-29.6*
Cc1c(Cc2ccccc2)c(=O)oc2c(O)c(O)ccc12,.,.,98.0,96.0,.,1.0,.,.
OCCNc1nc(N2CCN(Cc3ccccc3)CC2)nc2ccccc12,i,i,103.0,102.0,-15.9,3.0,59.5*,-71.9*
c1nc(NCCN2CCOCC2)c2c3c(sc2n1)CCCCC3,.,.,105.0,99.0,.,1.0,.,.
SMILES,CHT inh,CHT PAM,MEKK2 WT-MEK5,MEKK3 PB1 HTS,SUMO Mot1 rescue,MEKK2mut PB1 HTS,CHT act confirm,HEK293 MP dye
CNC(=O)COc1ccccc1C(=O)Nc1ccc2c(c1)oc1ccccc12,i,i,101.0,103.0,7.5,1.0,.,.
CCN(CC)CCNc1cc(C)c(C#N)c2nc3ccccc3n12,i,i,103.0,98.0,24.4,13.0,42.0*,-81.3*
CCCn1c(N)c(C(=O)CSc2nc(N)cc(=O)[nH]2)c(=O)n(C)c1=O,.,.,.,.,-4.6,.,.,.
CCc1cc(=O)oc2cc(C)cc(OC(C)C(=O)NC3CCN(Cc4ccccc4)CC3)c12 (configuration not stated),i,i,131.0,106.0,6.6,21.0,53.5*,-45*
CC(C)COC(=O)n1ccc(C(=O)N2CCCCC2)n1,i,i,95.0,95.0,7.1,-2.0,.,.
CCn1c2ccccc2c2cc(NC(=O)CSc3nnc(-c4ccccc4)o3)ccc21,i,i,100.0,105.0,.,-1.0,.,.
COC(=O)c1sc(N2CCN(c3ccc(Cl)cc3)CC2)nc1N,i,i,105.0,109.0,6.7,1.0,.,.
CC(C)c1ccc(NC(=O)CSc2nc(=O)n(CCCN3CCOCC3)c3c2CCCC3)cc1,i,i,.,.,-4.3,.,.,.
Cc1cc2cc(CCNC(=O)CCCc3ccccc3)c(=O)[nH]c2cc1C,i,i,107.0,100.0,-13.9,12.0,.,.
COc1ccc(C=O)cc1Cn1ccnc1C,i,i,95.0,107.0,7.3,-5.0,.,.
COc1cc(C#N)ccc1OC(=O)C1CCN(C(=O)c2ccc(F)cc2)CC1,i,i,.,.,-12.9,.,.,.
O=C(CN1CCN(Cc2ccc(F)cc2Cl)C1=O)NCCc1ccccc1,i,i,113.0,108.0,-2.9,9.0,.,.
COc1cccc(N2CCN(C(=O)c3ccc(CS(=O)c4ccc(C)cc4)o3)CC2)c1 (configuration not stated),i,8.07*,105.0,98.0,4.9,3.0,21.4*,i
COc1ccc2[nH]cc(CCn3ccc(=O)c(C)c3C)c2c1,i,i,98.0,101.0,-6.8,9.0,.,.
